NS1 inh = blocks influenza NS1 protein function; Potency, µM (titrated, usually from 46.1 µM), without a hit: top-dose activity, positive = more growth; 270,000 compounds, 0.4% hits; AID 2326; calls by dose curve; also: potency is read from the fitted curve at half-maximal effect; actives are rising curves; nearly all actives have a fitted effect of over 50% in size
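In this qHTS, NS1 from influenza A is expressed in budding yeast, where it slows growth. Cells are switched from glucose to 2% galactose medium (pH 6.0, -URA), treated with compound, and growth recovery is read at OD600.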
Cycloheximide cs = counter-screen hit for Shiga toxin inhibitors, cycloheximide; max response, %; cell reporter, cycloheximide protein synthesis inhibition counterscreen; 300,000 compounds, 12% hits; in the data active = max response mostly above about 13%, no sharp cut-off; inactive = mostly below about 14%; also: read at 38.3 µM for the half of the compounds with a filed dose; 0% is about no effect
AmpC no deterg = inhibitors of E. coli AmpC beta-lactamase without detergent | P00811 | AmpC nitrocefin hydrolysis, absorbance 480 nm, 0.0001% Triton | Potency, µM (highest dose often 57.1 µM), for inactives: at the highest dose activity change, negative = inhibition, hits mostly inhibitors | 330,000 compounds, 0.52% hits;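 also: potency is read from the fitted curve at half-maximal effect; plate controls were no compound for no effect and no enzyme for full effect; nearly all actives have a fitted effect of over 20% in size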
Target sequence (P00811 whole entry, looked up): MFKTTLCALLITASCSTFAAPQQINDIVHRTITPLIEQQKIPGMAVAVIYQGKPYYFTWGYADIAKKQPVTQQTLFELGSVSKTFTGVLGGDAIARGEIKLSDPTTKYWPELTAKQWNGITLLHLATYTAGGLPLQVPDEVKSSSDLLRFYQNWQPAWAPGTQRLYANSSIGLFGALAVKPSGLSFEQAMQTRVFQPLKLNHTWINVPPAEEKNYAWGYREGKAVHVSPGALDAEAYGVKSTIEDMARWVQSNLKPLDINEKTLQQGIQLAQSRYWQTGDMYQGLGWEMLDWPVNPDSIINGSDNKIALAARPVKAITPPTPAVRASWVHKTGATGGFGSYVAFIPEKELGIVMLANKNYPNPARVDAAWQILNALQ
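AmpC (5.3 nM in the dispensed reagent) in 20 mM phosphate pH 7.0 with 0.01% (detergent screen) or 0.0001% Triton X-100 was preincubated with compounds for 15 min at room temperature. Nitrocefin was then added from an 800 uM solution, and hydrolysis was followed at 480 nm.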
AmpC detergent = AmpC beta-lactamase inhibition with detergent present; P00811; AmpC hydrolysis of nitrocefin, absorbance 480 nm, 0.01% Triton; Potency, µM (titrated, usually from 114 µM), inactives show at the top dose activity change, negative = inhibition, actives largely listed as inhibitors; 370,000 compounds, 0.041% hits;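 also: potency is read from the fitted curve at half-maximal effect; 0% = no-compound wells and -100% = no-enzyme wells; nearly all actives have a fitted effect of over 25% in size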
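AmpC (5.3 nM in the dispensed reagent) in 20 mM phosphate pH 7.0 with 0.01% (detergent screen) or 0.0001% Triton X-100 was preincubated with compounds for 15 min at room temperature. Nitrocefin was then added from an 800 uM solution, and hydrolysis was followed at 480 nm.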
Shiga toxin inh = inhibitors of Shiga toxin in Vero cells; Vero cells, Shiga toxin protein synthesis inhibition reporter; inhibition, % at 38.7 µM; AID 2315; 290,000 compounds, 9.2% hits; in the data active = inhibition mostly above about 28%, no sharp cut-off; inactive = mostly below about 43%; also: 0% is about no effect
Starred values were filed as active, the others as inactive; [ ] = dose if it differs, or a comment. This is one part of a sample in which hits are shown more often than they occur. Unless noted, calls follow the shape of the dose curve; as a rule, active = well fitted curve in the direction sought with a large enough effect; inconclusive = small, poorly fitted or top-dose-only effect, or another doubt; inactive = no such curve, though single readings can be large; an effect the other way counts as inactive or inconclusive.

Results for CCc1nnc(NS(=O)(=O)c2ccc(NC(=O)CCC(=O)OC)cc2)s1 ?
NS1 inh: 28.0%; Cycloheximide cs: 0.3; AmpC no deterg: -5.2%; AmpC detergent: 3.8%; Shiga toxin inh: -10.8

How did CCOC(=O)c1ccc(CNCc2ccccc2)cc1 do in these assays?
NS1 inh: 0.6%; Cycloheximide cs: 29.5*; AmpC no deterg: -15.1%; AmpC detergent: -6.8%; Shiga toxin inh: 50.1*

How did COc1ccc(C2=NN(C(=O)CSc3ncccn3)C(c3ccc(OC)cc3)C2)cc1 (stereo unspecified) do in these assays?
NS1 inh: 1.1%; Cycloheximide cs: 10.8; AmpC no deterg: 72.5%; AmpC detergent: -2.0%; Shiga toxin inh: 12.2

What do the screens show for `O=C(CC(=O)c1cc(Cl)ccc1O)c1ccccc1`?
NS1 inh: -50.9%; Cycloheximide cs: 55.0*; AmpC no deterg: -58.4%; AmpC detergent: inconclusive; Shiga toxin inh: 74.0*

Results for COc1ccc(N2CCN(C(=O)COC(=O)/C=C/c3ccc(C(F)(F)F)cc3)CC2)cc1 ?
AmpC no deterg: 7.2%; AmpC detergent: inconclusive

How did Cn1c(/N=C/c2cccs2)nc2ccccc21 do in these assays?
NS1 inh: 0.4%; Cycloheximide cs: -5.8; AmpC no deterg: -9.5%; AmpC detergent: -2.6%; Shiga toxin inh: -12.9

What do the screens show for `Cc1ccc(SCc2nc3ncccn3c2Br)cc1`?
NS1 inh: -3.8%; Cycloheximide cs: 28.5*; AmpC no deterg: 13.2%; AmpC detergent: 3.1%; Shiga toxin inh: 37.4

What do the screens show for `CC(C)(C)c1ccc(/C=N/NC(=S)Nc2cccnc2)cc1`?
Cycloheximide cs: 16.2*; AmpC no deterg: inconclusive; AmpC detergent: -1.3%; Shiga toxin inh: 61.0

What do the screens show for `COc1ccc(C(=O)NCC(c2cccnc2)N2CCc3ccccc32)cc1OC` (stereo unspecified)?
AmpC detergent: 6.6%

Results for C#CCN1C(=O)C(O)(CC(=O)c2ccc(OC)c(OC)c2)c2cc(Br)ccc21 (stereo unspecified) ?
AmpC detergent: 3.6%

How did COc1cc(/C=N/Nc2ccc(C(F)(F)F)cn2)ccc1O do in these assays?
Cycloheximide cs: 30.9*; AmpC no deterg: -25.9%; AmpC detergent: -4.1%; Shiga toxin inh: 127.1*

What do the screens show for `CCCCCCCCCCCC`?
Cycloheximide cs: -5.9; Shiga toxin inh: 30.5

Results for COc1ccc(C(=O)NC(=S)N2CCOCC2)cc1Br ?
NS1 inh: -14.7%; Cycloheximide cs: -3.5; AmpC no deterg: -12.9%; AmpC detergent: 0.1%; Shiga toxin inh: -6.3

What do the screens show for `CCOc1ccc2nc(COC(=O)c3ccncc3)c(C(=O)c3ccccc3)[n+]([O-])c2c1`?
NS1 inh: -3.8%; Cycloheximide cs: 27.0*; AmpC no deterg: 17.4%; AmpC detergent: -9.4%; Shiga toxin inh: 51.7*

Results for Cc1ccc2oc(-c3ccccc3)nc2c1 ?
NS1 inh: -15.9%; Cycloheximide cs: 44.8*; AmpC no deterg: -17.2%; AmpC detergent: inconclusive; Shiga toxin inh: 70.1*

How did Nc1ccc(C(=O)Nc2nc3ccccc3s2)cc1 do in these assays?
NS1 inh: -11.1%; Cycloheximide cs: 40.8*; AmpC no deterg: -21.3%; AmpC detergent: inconclusive; Shiga toxin inh: 41.7*

What do the screens show for `CC(=O)c1cccc(NC(=O)CSCc2ccccc2)c1`?
NS1 inh: -45.7%; Cycloheximide cs: 39.3*; AmpC no deterg: -22.3%; AmpC detergent: -8.2%; Shiga toxin inh: 71.3*

What do the screens show for `O=C(COC(=O)c1cnccn1)c1cccc([N+](=O)[O-])c1`?
NS1 inh: 3.3%; Cycloheximide cs: -2.4; AmpC no deterg: -0.6%; AmpC detergent: -1.6%; Shiga toxin inh: 5.3

What do the screens show for `CSc1nnc(-c2ccccc2SC)o1`?
Cycloheximide cs: 1.5; AmpC no deterg: -12.9%; AmpC detergent: inconclusive; Shiga toxin inh: 35.6

What do the screens show for `COc1cccc(-c2nc(CS(=O)(=O)CC(=O)NCc3ccc(C)cc3)c(C)o2)c1`?
AmpC detergent: 16.9%

Results for COc1ccc(OCCCC(=O)OC(C)C(=O)Nc2cccc(C(C)=O)c2)cc1 (stereo unspecified) ?
NS1 inh: -14.6%; Cycloheximide cs: 15.0*; AmpC no deterg: 16.9%; AmpC detergent: 2.6%; Shiga toxin inh: -22.3

Results for CC1=CCC2C(=O)N(CCc3c[nH]c4ccccc34)C(=O)C2C1 (stereo unspecified) ?
NS1 inh: -6.7%; Cycloheximide cs: 23.2*; AmpC no deterg: -21.9%; AmpC detergent: inconclusive; Shiga toxin inh: active

How did Cc1ccc(N2C(=O)C(CC(=O)Nc3ccc(F)cc3)N(CCC3=CCCCC3)C2=O)cc1 (stereo unspecified) do in these assays?
AmpC detergent: -1.0%

What do the screens show for `O=C1Oc2ccccc2C(=O)/C1=C\N1C(=O)N/C(=C\c2ccccc2O)C1=O`?
NS1 inh: 2.7%

What do the screens show for `O=C(O)c1cc(NC2(c3ccccc3)C(=O)c3ccccc3C2=O)ccc1Cl`?
AmpC detergent: 19.8%

Results for Cc1nc(-c2ccc(NC(=O)c3ccccc3Br)cc2)cs1 ?
NS1 inh: -6.9%; Cycloheximide cs: 54.6*; AmpC no deterg: -25.5%; AmpC detergent: 7.7%; Shiga toxin inh: 57.3*

Results for Cc1nc(/C(N)=N/OC(=O)c2cccc(Cl)c2)c(C(F)(F)F)o1 ?
NS1 inh: -3.8%; Cycloheximide cs: 11.3*; AmpC no deterg: -0.2%; AmpC detergent: 4.2%; Shiga toxin inh: 36.7

What do the screens show for `O=C(CCSCc1ccccc1Cl)N1CCN(c2ccc(F)cc2)CC1`?
AmpC detergent: 2.6%

How did N#CC(C(=O)Nc1ccccc1)=C1Nc2ccccc2N1 do in these assays?
NS1 inh: -14.4%; Cycloheximide cs: 30.4; AmpC no deterg: -19.3%; AmpC detergent: -0.9%; Shiga toxin inh: 74.6*

How did Cc1c(C(=O)N2CCC(N3CCSCC3)CC2)oc2c(F)cccc12 do in these assays?
NS1 inh: -3.0%; Cycloheximide cs: 23.0*; AmpC no deterg: 53.3%; AmpC detergent: inconclusive; Shiga toxin inh: 33.1

Results for NC(=O)c1ccsc1NC(=O)c1ccc([N+](=O)[O-])o1 ?
AmpC no deterg: -29.8%

Results for CCOc1ccc(-c2nonc2NC(=O)c2oc3cc(Br)ccc3c2C)cc1 ?
AmpC detergent: 0.9%

How did Cc1nn2c(-c3ccco3)ccnc2c1-c1ccc(F)cc1 do in these assays?
AmpC detergent: -0.3%

Assay outcomes as filed in PubChem.
